# Sampled rows, rich in hits. Any-hit rate of the full collection: about 12%.
# L3MBTL1 block: L3MBTL1 (human) inhibition; AlphaScreen L3MBTL1–H3K9me1 peptide binding; Potency, µM (highest dose often 57.1 µM), for the others: at the top dose activity, negative = inhibition, most hits filed as inhibitors; 230,000 tested, 0.66% active; AID 485360; note: % is set by controls: 0 for no effect and ±100 for the full control effect; nearly all actives have a fitted effect of over 60% in size
#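 L3MBTL1 (50 nM) pre-complexed 30 min with biotinylated H3(1-15)K9me1 peptide (75 nM), then compounds added for 30 min at room temperature; AlphaScreen streptavidin donor/nickel chelate acceptor beads (10 ug/mL final) read after 30 min dark incubation.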
# JMJD2A Tudor: blocks the human JMJD2A Tudor domain; AlphaScreen JMJD2A-Tudor / H3K4me3 peptide binding; O75164; Potency, µM (top dose mostly 114 µM), inactives show top-dose activity change, negative = inhibition, hits mostly inhibitors; 390,000 tested, 4.4% active; note: % is set by controls: 0 for no effect and ±100 for the full control effect; nearly all actives have a fitted effect of over 50% in size
# G9a inh: blocks human histone lysine methyltransferase G9a; Q96KQ7; G9a H3K9 monomethylation, AlphaScreen, 2 h; Potency, µM (highest dose often 102 µM), inactives show top-dose activity, negative = inhibition, most hits filed as inhibitors; 350,000 tested, 8.8% active; AID 504332; note: % is set by controls: 0 for no effect and ±100 for the full control effect; nearly all actives have a fitted effect of over 75% in size
# Target sequence (Q96KQ7 913-1193 limits assumed): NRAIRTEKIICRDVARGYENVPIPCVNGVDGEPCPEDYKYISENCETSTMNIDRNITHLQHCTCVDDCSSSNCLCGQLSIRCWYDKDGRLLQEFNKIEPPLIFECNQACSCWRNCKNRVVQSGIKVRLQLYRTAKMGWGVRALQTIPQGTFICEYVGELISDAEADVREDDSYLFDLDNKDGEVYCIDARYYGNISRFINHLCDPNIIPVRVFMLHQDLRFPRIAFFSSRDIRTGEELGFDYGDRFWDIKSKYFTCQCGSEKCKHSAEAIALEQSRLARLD
#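 Enzyme 20 nM + cpd, 15 min RT; add b-H3K9 pep 500 nM / SAM 20 uM; 2 h RT; anti-H3K9me1 Ab 0.5 ug/mL + SA donor / anti-rabbit acceptor beads 20 ug/mL each, 10 min; AlphaScreen read.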
# HP1b binding inh: blocks HP1-beta chromodomain binding to methylated histone tails; P83916; AlphaScreen HP1-beta / biotin-H3K9me3 peptide binding; Potency, µM (doses to about 114 µM), inactives show at the highest dose activity change, negative = inhibition, most hits filed as inhibitors; 390,000 tested, 0.56% active; AID 540317; note: nearly all actives have a fitted effect of over 70% in size
# Target sequence (P83916 whole entry, looked up): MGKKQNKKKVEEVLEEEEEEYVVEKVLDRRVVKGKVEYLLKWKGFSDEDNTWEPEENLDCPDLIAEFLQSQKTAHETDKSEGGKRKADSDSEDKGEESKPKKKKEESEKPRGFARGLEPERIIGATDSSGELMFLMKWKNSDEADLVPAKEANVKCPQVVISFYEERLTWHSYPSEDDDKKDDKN
#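 AlphaScreen: HP1-beta (50 nM) preformed 30 min with biotin-H3(1-18)K9me3 peptide (50 nM) in PBS pH 7.4, 0.01% Tween-20. Compound added for 30 min at RT, then streptavidin donor/nickel chelate acceptor beads (10 ug/mL) for 30 min.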
# Sfp PPTase inh: blocks B. subtilis Sfp PPTase activity. Potency, µM, inactives show largest response in the series, negative = inhibition, hits mostly inhibitors. 310,000 tested, 3.5% active. Biochemical Sfp PPTase activity, qHTS;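 note: the enzyme is Sfp with the accession as filed and its product quenches rhodamine fluorescence; 0% = enzyme reaction without inhibitor and -100% = no enzyme wells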
#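 With Hepes-Na pH 7.6 buffer containing 10 mM MgCl2, Sfp (15 nM) modified BHQ-2-YbbR (12.5 uM) using rhodamine-CoA (5 uM). Two reads 30 minutes apart at 525/598 nm yielded each well's rate.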
# BAZ2B inh: blocks human BAZ2B; Potency, µM (doses to about 114 µM), for inactives: at the top dose activity change, negative = inhibition, usual class: inhibitors; AID 504333; 360,000 tested, 4.4% active; AlphaScreen BAZ2B-H3K14Ac peptide displacement; Q9UIF8; note: % is set by controls: 0 for no effect and ±100 for the full control effect; nearly all actives have a fitted effect of over 60% in size
#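 AlphaScreen displacement of biotin-H3(5-23)K14Ac peptide (50 nM final) from BAZ2B (50 nM final) in PBS pH 7.4, 0.01% Tween-20; complex preformed 30 min RT, then compounds (top 110 uM) 30 min RT, beads 20 min dark.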
# Numbers without * were called inactive; u = inconclusive; x = no result given; ! = not confirmed by another sample; [ ] = remark or other dose. Calls come from the whole dose curve; as a rule, active = well fitted curve in the direction sought with a large enough effect; inconclusive = small, poorly fitted or top-dose-only effect, or another doubt; inactive = no such curve, though single readings can be large; an effect the other way counts as inactive or inconclusive. Potency is the fitted concentration of half-maximal effect.
SMILES,L3MBTL1 block,JMJD2A Tudor,G9a inh,HP1b binding inh,Sfp PPTase inh,BAZ2B inh
Cc1cccc(N2CC(C(=O)Nc3nnc(SCC(=O)N4CCOCC4)s3)CC2=O)c1 (configuration not stated),x,-27.5%,44.7µM*,21.5%,-23.2%,-25.0%
Nc1c(S(=O)(=O)c2ccccc2)c2nc3ccccc3nc2n1Cc1ccco1,0.6%,-21.6%,-3.1%[12.7 µM],23.2%,20µM*,-28.0%
COc1ccc(NC(=O)COc2ccc(S(=O)(=O)NC3CCCCC3)cc2)cc1OC,x,-7.2%,0.9%[59 µM],20.4%,x,-13.1%
O=C(CCC1CCCN(C(=O)CCC(F)(F)F)C1)NCc1ccc(F)c(F)c1 (configuration not stated),-9.1%,-5.3%[57.1 µM],-3.5%,45.4%,-5.6%,-24.2%
COc1ccc(OCC(=O)NNC(=S)NC(=O)C2CC2)cc1,x,-17.9%,20µM*,24.0%,15.7%,-1.4%
COc1ccc(C(=O)c2coc3ccc(O)c(CN4CCCCC4)c23)cc1,-15.2%,-22.1%,25.1µM*,49.2%,5.6%,-2.7%
COCCN1C(=O)c2oc3ccc(C)cc3c(=O)c2C1c1ccc(C(=O)OC)cc1 (configuration not stated),x,-6.5%,-31.4%[59 µM],22.7%,x,-21.2%
Cn1cc(C(=O)O)c(=O)c2cc(S(=O)(=O)N3CCCCC3)ccc21,x,89.1µM*,u,1.7%,x,-2.0%
COc1c(N2C[C@@H]3CCCN[C@H]3C2)c(F)cc2c(=O)c(C(=O)O)cn(C3CC3)c12,x,x,-9.3%[2.33 µM],x,12.6%,x
CCOC(=O)NC(NC(=S)Nc1ccccc1[N+](=O)[O-])C(Cl)(Cl)Cl (configuration not stated),x,-35.7%,u,-10.0%,2.5%,-10.7%
CCN(CC)c1ccc(C(=C2C=CC(=[N+](CC)CC)C=C2)c2ccccc2)cc1,x,15.8µM*,x,10µM*,u,x
COc1ccc(/C=N\NC(=O)c2cc(O)c(O)c(O)c2)cc1CN1CCN(c2ccc(F)cc2)CC1,-26.4%,56.2µM*,7.08µM*,u,14.1µM*,35.5µM*
CCOc1ccc2ncc(S(=O)(=O)c3ccccc3)c(N3CCN(c4ccc(OC)cc4)CC3)c2c1,-3.6%,u,u,u,-2.5%,10µM*
COc1ccc(CCN2C(=O)C=CC2=O)cc1OC,x,31.6µM*,x,u,x,x
Cc1cccc(N2CCN(C(=O)C3CCN(S(=O)(=O)c4c(C)noc4/C=C/c4ccccc4F)CC3)CC2C)c1 (configuration not stated),x,-15.3%,-5.5%[59 µM],16.2%[57 µM],x,-19.5%
CN(Cc1ccccc1)c1oc(COc2ccccc2F)nc1C#N,x,u,28.2µM*,-23.4%,u,28.2µM*
C(=N\n1cnnc1)/c1ccc(N2CCOCC2)cc1,-1.7%,-9.6%,17.4%[59 µM],40.2%,17.3%,x
CCn1c(C(C)NS(=O)(=O)c2ccc(Cl)cc2)n[nH]c1=S (configuration not stated),x,20µM*,x,25.4%,2.2%,0.2%
CN(CP(=O)(O)C(O)c1ccccc1)S(C)(=O)=O (configuration not stated),-3.9%,u,u,27.0%,-22.9%,-3.7%
COc1cc(C(=O)O[C@@H]2CC3CC[C@]2(C)C3(C)C)ccc1O,x,x,x,x,22.8%,x
Cc1cccc(CSc2cn(CC(=O)N3CCCCC3)c3ccccc23)c1,x,-8.8%,-7.3%[59 µM],73.5%,x,-14.6%
CN(C)CC(C)(C)CNC(=S)NCc1ccc2c(c1)OCO2,3.3%,u,8.91µM*,u,u,44.7µM*
O=C(NC(=S)N1CCc2ccccc21)C1CCC1,-7.3%,-2.5%,u,16.8%,-0.5%,-24.5%
CC(C)(C)C1CCc2c(sc(NC(=O)c3noc4c3CCCC4)c2C#N)C1 (configuration not stated),x,-2.4%,7.08µM*,-4.9%,x,-0.6%
COc1ccccc1-c1cc(=O)c2cc(O)ccc2o1,x,x,x,x,-3.4%,x
SMILES,L3MBTL1 block,JMJD2A Tudor,G9a inh,HP1b binding inh,Sfp PPTase inh,BAZ2B inh
Cc1cccc(-c2nnc(SCc3nc4ccccc4[nH]3)n2Cc2ccco2)c1,-0.9%,-22.3%,50.1µM*,17.2%,12.4%,-30.6%
O=C(CNCc1ccccc1Cl)Nc1ccc(C(=O)N2CCCCC2)cc1,x,u,5.62µM*,u,u,22.4µM*
Cc1cccn2c(Nc3ccc4c(c3)OCCO4)c(-c3ccc(Br)o3)nc12,x,22.4µM*,11.2µM*,u,x,11.2µM*
COc1ccc(NS(=O)(=O)c2ccc3[nH]c(=O)ccc3c2)cc1OC,x,u,-40.4%[59 µM],8.2%,x,u
COc1ccc(C)cc1NS(=O)(=O)c1ccc(Cl)nc1,1.2%,11.7%,9.0%[12.7 µM],34.9%,x,0.1%
Nc1ccc(S(=O)(=O)Nc2ccc(C(=O)c3ccccc3)cc2)cc1,1.3%,-19.3%,x,18.5%,-0.1%,-10.7%
COc1ccc(CCNc2oc(COc3cccc(C)c3)nc2C#N)cc1OC,x,u,14.1µM*,u,x,u
Cc1[nH]c(=O)[nH]c(=O)c1Sc1ccccc1[N+](=O)[O-],x,-11.6%,56.2µM*,32.3%,10.6%,-5.6%
Cn1c2cc(S(C)(=O)=O)sc2c2cnn(Cc3ccccc3F)c(=O)c21,x,-0.7%,x,x,x,x
COc1cccc(C(=O)OCCCN(C)C)c1,0.2%,-11.1%,4.2%[59 µM],16.8%,25.7%,2.1%
Cc1cccc(N=Nc2c(C)[nH]n(C(N)=S)c2=O)c1C,24.5%,x,u,x,-4.9%,u
CCCCC[C@H](O)/C=C/[C@@H]1[C@H](C/C=C\CCCC(=O)O)[C@@H](O)C[C@H]1O,x,x,25.1%[59 µM],x,13.6%,x
O=C(Nc1ccc(Cl)cc1C(=O)O)c1ccc2c(c1)C(=O)N(Cc1ccco1)C2=O,u,56.2µM*,11.2µM*,-8.9%,-22.9%,50.1µM*
Cc1cc(C)c(NC(=O)c2sc3nc(C)[nH]c(=O)c3c2C)c(C)c1,7.2%,x,0.9%,x,-19.9%,0.2%
COC(=O)[C@@H]1[C@H]2C[C@H]3c4[nH]c5ccccc5c4CCN3C[C@@H]2CC[C@@H]1O,x,u,21.2µM*!,31.7%,6.9%,3.7%
